The whole screen tested about 310,000 compounds, of which about 14,000 (4.5%) showed an effect of 50% or more. The effect is printed as a negative number. The full list was thinned out, with strong results kept by preference.
target: human ether-à-go-go-related gene (hERG) potassium channel (human, UniProt Q12809); test: primary screen, population patch clamp on CHO cells stably expressing hERG; higher = less effect of the substance
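Also: peak tail current of the secondary pulse compared with the same well before compound.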

Chain of human ether-à-go-go-related gene (hERG) potassium channel (Q12809 whole entry, looked up): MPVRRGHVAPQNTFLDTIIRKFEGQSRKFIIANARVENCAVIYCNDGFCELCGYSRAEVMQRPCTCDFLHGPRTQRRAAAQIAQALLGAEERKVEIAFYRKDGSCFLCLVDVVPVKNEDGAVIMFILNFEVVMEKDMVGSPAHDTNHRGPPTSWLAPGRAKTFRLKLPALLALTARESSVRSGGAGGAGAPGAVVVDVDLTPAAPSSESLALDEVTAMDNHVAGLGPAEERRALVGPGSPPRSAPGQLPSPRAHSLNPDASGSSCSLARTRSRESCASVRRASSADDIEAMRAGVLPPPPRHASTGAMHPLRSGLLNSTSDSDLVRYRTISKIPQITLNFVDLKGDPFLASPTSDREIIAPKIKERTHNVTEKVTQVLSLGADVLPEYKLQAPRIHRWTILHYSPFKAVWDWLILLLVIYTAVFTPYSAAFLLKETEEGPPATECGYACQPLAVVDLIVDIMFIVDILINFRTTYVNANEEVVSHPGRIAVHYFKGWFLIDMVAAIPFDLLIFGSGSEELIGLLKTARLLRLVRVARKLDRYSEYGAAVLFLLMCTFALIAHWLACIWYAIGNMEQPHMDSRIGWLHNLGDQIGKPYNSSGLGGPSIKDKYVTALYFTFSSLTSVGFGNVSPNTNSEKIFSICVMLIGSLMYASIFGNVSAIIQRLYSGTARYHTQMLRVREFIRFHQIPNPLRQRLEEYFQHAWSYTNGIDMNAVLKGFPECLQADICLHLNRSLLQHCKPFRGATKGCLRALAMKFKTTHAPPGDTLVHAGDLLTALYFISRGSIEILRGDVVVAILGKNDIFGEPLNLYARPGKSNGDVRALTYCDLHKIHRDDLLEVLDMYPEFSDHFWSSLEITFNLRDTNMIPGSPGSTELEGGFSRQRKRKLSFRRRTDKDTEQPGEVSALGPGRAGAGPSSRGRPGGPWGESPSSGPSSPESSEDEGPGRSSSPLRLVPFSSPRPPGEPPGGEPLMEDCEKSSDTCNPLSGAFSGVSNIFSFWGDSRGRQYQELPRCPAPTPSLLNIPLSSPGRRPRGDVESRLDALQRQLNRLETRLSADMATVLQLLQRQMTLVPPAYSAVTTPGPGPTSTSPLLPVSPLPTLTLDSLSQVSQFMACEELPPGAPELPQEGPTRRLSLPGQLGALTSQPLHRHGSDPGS

SMILES | hERG current change (%, negative = inhibition) at 10uM
CCC(=O)N1CCN(c2ccccc2NC(=O)COc2cccc(C)c2)CC1 | -38.2%
CC(C)c1cc(CNC(=O)C2CCC(=O)N(CCc3ccc(Cl)cc3)C2)on1 (stereo not shown) | -68.1%
Cc1ccc(CS(=O)(=O)c2ccc(C(=O)N3CCN(c4ccccn4)CC3)cc2[N+](=O)[O-])cc1 | -43.9%
O=C(Nc1ccc(Cl)cc1Cl)c1ccc2c(=O)n3c(nc2c1)CCC3 | -39.8%
Clc1ccc2[nH]c3c(NCCN4CCOCC4)ncnc3c2c1 | -61.8%
O=C(Nc1ccccc1N1CCCC1)c1ccc2c(c1)OCO2 | -3.23%
CC1Cc2ccccc2N1C(=O)c1ccc(Br)o1 (stereo not shown) | -13.1%
Cc1noc2ncnc(Sc3ccc(Cl)cc3)c12 | 16.3%
COC(=O)c1cn(CC(=O)N2CCCCCC2)c2ccccc12 | -40.1%
Cc1cc(C)n2cc(CSCc3ccccc3)nc2n1 | -36.9%
Cc1cnc([N+](=O)[O-])n1CCOC(=O)NC(=O)c1ccccc1Cl | 8.87%
COC(=O)CCCC1=CC2=C(c3ccccc3)C(=O)C(C)(OC(=O)C3CCCC3)C(=O)C2=CN1Cc1ccco1 (stereo not shown) | -56.8%
CC(C)CN(C(=O)COC(=O)CCSc1ccc(F)cc1)c1c(N)n(Cc2ccccc2)c(=O)[nH]c1=O | 10.1%
COc1ccc(CCNC(=O)C2CCN(C(=O)c3cccc(Cl)c3)CC2)cc1OC | 11.5%
Cc1ccccc1CN1C2=NCCCN2c2ccccc21.Cl | -68%
O=C(COc1ccc(F)cc1)N(Cc1ccco1)C1CCS(=O)(=O)C1 (stereo not shown) | -28.4%
Cn1cc(CN2CCC(C(=O)N3CCCCC3)CC2)c(-c2ccccc2F)n1 | 4.1%
CCCCn1c(N)c(NCc2ccccc2OC)c(=O)[nH]c1=O | 12.2%
CCOc1ccc(NCc2nc3ccccc3n2CCOc2ccccc2)cc1 | -11.6%
COc1cc([N+](=O)[O-])ccc1NC(=O)Nc1nc2c(s1)CCCC2 | 11.7%
O=C(NC1CCCc2c1cnn2-c1cc(F)cc(F)c1)c1ccccn1 (stereo not shown) | -52.4%
O=C(NCCNC1CCN(Cc2ccccc2)CC1)c1cccs1 | -15.2%

SMILES | hERG current change (%, negative = inhibition) at 10uM
Cn1c(=O)c2c(nc(CN3CCN(Cc4ccccc4)CC3)n2Cc2ccc(F)cc2)n(C)c1=O | -67.2%
CCOC(=O)CSc1ncnc2c1sc1nc(N3CCOCC3)c3c(c12)CCCC3 | 12.7%
O=C(Nc1cccc(-c2cn3ccccc3n2)c1)c1cccc(Cl)c1 | 4.75%
Cc1ccc2[nH]c3c(=O)n(CCN4CCNCC4)cnc3c2c1 | 7.36%
CCOC(=O)CN1CC23C=CC(O2)C(C(=O)Nc2cc(OC)ccc2OC)C3C1=O (stereo not shown) | -3.04%
O=C(Nc1ccccc1OC(F)F)c1ccc(Br)o1 | -20.9%
COCCn1c(SCc2nnc(-c3ccc(OC)c(OC)c3)o2)nnc1-c1ccncc1 | 1.42%
Cc1cc(C)n(-c2nc3ccccc3c(=O)n2OCCOc2ccccc2)n1 | -1.88%
O=C(C1=C[C@H](C2CCCCC2)C[C@H](OCCCCO)O1)N1CCN(Cc2ccc3c(c2)OCO3)CC1 | -56.5%
O=C(Cn1nnc(-c2ccccc2)n1)NNC(=O)c1cccc([N+](=O)[O-])c1 | 26.3%
COc1cc(/C=N/n2nnnc2N)cc(OC)c1OC | -0.774%
COC(=O)c1sc(NC(=O)COc2ccc(OC)cc2)nc1C | 6.37%
CC(=O)c1ccc(N(CC(=O)NC2CCCC2)C(=O)c2csnn2)cc1 | 13.8%
CN(C)CCCN(C(=O)c1ccc(S(=O)(=O)N2CCCCC2)cc1)c1nc2cc3c(cc2s1)OCO3.Cl | -70.4%
COc1ccccc1C(=O)NNC(=O)c1ccc(Br)o1 | 14%
CCO[C@@H]1OC(C(=O)NCc2nc3ccccc3[nH]2)=C[C@H](c2cn(C(C)=O)c3ccccc23)[C@H]1CCCO | -67.2%
Cc1c(C)n(C)c2ccc(C(=O)NCCCN3CCCC3)cc12 | -23.8%
O=C(Nc1ccc2c(c1)OCO2)C1CC1(Cl)Cl (stereo not shown) | 3.77%
CCN1CCSc2ccc(C(=O)Nc3ccc(NC(C)=O)cc3)cc21 | 1.22%
COc1ccc(-n2nc(C(=O)NCC(=O)NCc3ccccc3OC)c3ccccc3c2=O)cc1 | -69.5%
CCOc1ccc(C(C(=O)NC2CCCCC2)N(CCOC)C(=O)c2snc(C(N)=O)c2N)cc1 (stereo not shown) | -47.5%
CC(=O)Nc1ccc(NC(=O)C(C)OC(=O)CCC(=O)c2ccc(F)cc2)cc1 (stereo not shown) | -7.13%

SMILES | hERG current change (%, negative = inhibition) at 10uM
COCCN(Cc1cc2cc3c(cc2nc1Cl)OCO3)C(C)=O | 3.81%
COc1ccc(N(CC(=O)N2CCN(c3ccccc3F)CC2)S(=O)(=O)c2c(C)n[nH]c2C)cc1 | -20.6%
Cc1cccc(CN2CCCC(C(=O)Nc3ccccc3Oc3cccnc3)C2)c1 (stereo not shown) | -43.9%
Cc1csc(NC(=O)CCc2c(C)nc3cc(-c4cccc(F)c4)nn3c2C)n1 | -17.3%
O=C(CSc1nc(Nc2ccccc2)nc(N2CCOCC2)n1)NC1CCCCC1 | -3.3%
CCOc1ccccc1OCC(=O)NCCc1ccc(S(N)(=O)=O)cc1 | 10.9%
COc1ccc(N=C2SC(C(=O)N3CCN(c4ccc([N+](=O)[O-])cc4)CC3)CC(=O)N2C)cc1 (stereo not shown) | -68.2%
N=c1c(C(=O)NC2CCCCC2)cc2c(=O)n3ccccc3nc2n1CCc1ccccc1 | -81.1%
CCOC(=O)C1(Cc2ccc(Cl)cc2)CCN(C(=O)c2cscn2)CC1 | -37.4%
O=C(CN1CCN(c2cccc(Cl)n2)CC1)N1CC(O)CO1 (stereo not shown) | 19.6%
Fc1ccccc1N1CCN(Cc2nc(-c3ccccc3)no2)CC1 | -6.65%
COc1ccc(C(=O)NC2CCCCCC2)cc1OC1CCN(C(C)=O)CC1 | -4.48%
COc1cc(/C=N/Nc2nc3ccccc3[nH]2)cc(OC)c1O | -55.9%
Cn1cc(CN2CCN(CCO)CC2)c(-c2ccc(Oc3ccccc3)cc2)n1 | -32.3%
COc1ccc(C(CC(=O)O)NC(C)=O)cc1OC (stereo not shown) | 10.4%
O=C(CN1C(=O)S/C(=C\c2ccc(Cl)cc2)C1=O)NCCCn1ccnc1 | -68.2%
CCOc1cc(C(=O)CCC(=O)OCC(=O)Nc2ccc(C)c(S(=O)(=O)N(C)C)c2)ccc1O | -32.7%
COc1ccc(NC(=O)[C@H](Cc2c[nH]c3ccccc23)NC(=O)[C@@H]2Cc3ccccc3CN2)cc1 | -36.8%
N#CCSc1nnc(-c2cccnc2)n1-c1ccccc1 | -7.93%
O=C(NC(=S)NCC1CCCO1)c1ccccc1Br (stereo not shown) | 4.66%
CN(C(=O)COC(=O)c1ccc2c(c1)NC(=O)CS2)C1CCS(=O)(=O)C1 (stereo not shown) | 31.3%
CC1=C(C(N)=O)C(c2ccccc2[N+](=O)[O-])n2ncnc2N1 (stereo not shown) | 7.69%

SMILES | hERG current change (%, negative = inhibition) at 10uM
C/C(CC(=O)Nc1ccc2ccccc2c1)=N\NC(=O)c1ccc(O)c(O)c1 | -6.73%
CCOc1ccc(S(=O)(=O)NCCC(=O)N2CCN(Cc3ccccc3)CC2)cc1 | -54.2%
C[C@]12CC[C@H](O)C[C@H]1CC[C@@H]1C2CC[C@]2(C)[C@@H](C3=CC(=O)OC3)[C@@H](O)C[C@]12O (stereo partly shown) | 21.1%
COc1ccc(Cc2nc3ccc(C(=O)N(C)CCCN4CCOCC4)cc3o2)cc1 | 10%
COC(=O)c1ccccc1NC(=O)CSc1nnc(-c2cccc(NC(C)=O)c2)n1C | -3.68%
CCCCc1ccc(-n2c(Cc3cccs3)n[nH]c2=S)cc1 | -56.3%
Cc1ccc(C)c(S(=O)(=O)N2CCCCC2CCNC(=O)C(=O)NCc2ccco2)c1 (stereo not shown) | -21.8%
CCN(CC)c1nc(N2CCN(C)CC2)nc2ccccc12.Cl | -44.3%
COc1ccc(-c2nc(SCC(=O)N3CCOCC3)n[nH]2)cc1 | -4.25%
CCOC(=O)c1c(CN2CCOCC2)oc2ccc(OC(C)=O)cc12 | 13.9%
Cc1ccc2oc(C(=O)Nc3cc(C)on3)c(C)c2c1 | -1.98%
CC1CCN(C(=O)/C(=C\c2ccccc2F)NC(=O)c2ccccc2)CC1 | -52.7%
CN(C)CC(C)(C)CNC(=O)c1cc(=O)c2ccccc2o1.Cl | 19.6%
CCCCC(CC)C(=O)Nc1ccccc1C#N (stereo not shown) | -4.83%
O=C(O)CCC(=O)N(Cc1cccs1)Cc1cccs1 | -2.07%
Cc1cccc(C(=O)NNS(=O)(=O)c2ccc(F)cc2)c1 | 8.24%
Cc1cc(OCC(=O)Nc2cccnc2)c2c(C)cc(=O)oc2c1 | 4.24%
O=C(COc1ccc(Cl)cc1)NCc1n[nH]c(=O)c2ccccc12 | -13%
Cc1ccc(-c2n[nH]c(=S)n2/N=C\c2ccco2)cc1 | 24.1%
CCCn1c(=N)n(CC(O)c2ccco2)c2ccccc21.Cl (stereo not shown) | -43.8%
COc1cccc(C2c3[nH]c4ccccc4c3CCN2Cc2cccc(C)n2)c1 (stereo not shown) | -26.6%
O=C(CCc1ccccc1)N1CCCN(C(=O)CCc2ccccc2)CC1 | -51.5%
